Source: PubChem BioAssay AID1117319 (Southern Research Institute, 2015)
Several values for one entry are separate records, joined by “and”; a condition that tells them apart may be missing. Equal entries are not always repeated. Out of some 260,000 compounds screened, about 1,500 (0.58%) were called active. About 5% were inconclusive and are not listed.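 Rule for the calls: active = inhibition above a set limit at one or more doses, reproduced on every date tested; inconclusive = results disagree between test dates, or hit never tested in dose response; inactive = the rest.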 A selection follows. Measured potencies and affinities stand elsewhere.

Molecular target: Virion infectivity factor (Human immunodeficiency virus type 1 group M subtype B (isolate BH10)) + Virion infectivity factor (Human immunodeficiency virus type 1 group M subtype B (isolate BRU/LAI)) + Virion infectivity factor (Human immunodeficiency virus type 1 group M subtype B (isolate PCV12)) + Virion infectivity factor (Human immunodeficiency virus type 1 group M subtype B (isolate HXB2)) + DNA dC->dU-editing enzyme APOBEC-3G (Homo sapiens) (UniProt P69720+P69721+P69722+P69723+Q9HC16)
Assay: HIV-1 Vif–A3G interaction blockers – biochemical, TR-FRET, GST-Vif 1-94, biotin-A3G peptide, dose response retest, primary screen (AID 1117319);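 note: Vif residues 1-94 fused to GST binding biotinylated APOBEC3G peptide 110-148; 0% = full assay without inhibitor and 100% = GST in place of GST-Vif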
Conditions: TR-FRET GST-Vif / biotin-A3G peptide binding; active compounds read high

inhibition, inactive:
C=CCn1c(O)c(C(CC)=NCCN2CCOCC2)c(=O)[nH]c1=O 65.5%, CCCCn1c(O)c(C(CC)=Nc2ccc3c(c2)CCC3)c(=O)[nH]c1=O 7.31%, COc1ccccc1NC(=O)Cn1cnc2sc(C(=O)Nc3ccc(OC)c(OC)c3)c(C)c2c1=O 0.19%, COc1ccc(S(=O)(=O)N2CCCCCC2)cc1C(=O)N(C)Cc1ccc(F)cc1 4.27%, C=CCNS(=O)(=O)c1cccc2cc(C(=O)O)c(O)cc12 -0.91%, CCN(CC)S(=O)(=O)c1cccc2cc(C(=O)O)c(O)cc12 -3.16%, Cc1ccc(N2C(=O)N(c3ccc(C)cc3)C3CS(=O)(=O)CC32)cc1 (stereo not given) -8.71%, C=CCn1c(COc2ccc(F)cc2)nnc1SCC(=O)N1CC(=O)Nc2ccccc21 3.87%, CCOC(=O)c1c(C=O)c(C)n(Cc2ccccc2)c1C 4.84%, CCOC(=O)c1cc(C)n(Cc2ccccc2)c1C 24.3%, FC(F)(F)c1cc(-c2ccco2)nc(NCc2ccc(Cl)cc2)n1 3.96%, FC(F)(F)c1cc(-c2ccccc2)nc(NCc2cccnc2)n1 -5.26%, Fc1ccc(CNc2nc(-c3ccco3)cc(C(F)(F)F)n2)cc1 9.71%, FC(F)(F)c1cc(-c2ccco2)nc(NCc2ccccc2)n1 15.6%, COc1ccc(/C=N/NC(=O)c2cccc([N+](=O)[O-])c2)cc1OS(=O)(=O)c1ccccc1 2.68%, COc1ccc(NC(c2ccccc2)c2ccncc2)cc1 (stereo not given) 7.39%, CCC(C)(C)NC(=O)C(c1ccc(C)cc1)N(CCN1CCOCC1)C(=O)CNC(=O)c1cccs1 (stereo not given) 2.09%, Cc1c(NC(=O)Cc2noc3ccccc23)cccc1[N+](=O)[O-] -3.42%, CCN(CCCNC(=O)CN(C)S(=O)(=O)c1cccc2nsnc12)c1ccccc1 20.3%, CC(=O)c1ccc(-c2cccs2)s1 2.24%, O=Cc1ccc(-c2cccs2)s1 -3.47%, CCCCC(=O)N/N=C/c1sccc1C -0.53%, Cc1ccsc1/C=N/n1cnnc1 -12.8%, CCOC(=O)c1[nH]c(C)c(C(=O)N(CC)CC)c1C 4.43%, CC(=O)NS(=O)(=O)c1ccc(NC(=O)c2ccc(-n3nc(C)cc3C)cc2)cc1 0.12%, CCOC(=O)C1CCN(C(=O)COC(=O)c2cc(-c3cccs3)nn2-c2ccccc2)CC1 -3.24%, O=C(O)CCN1/C(=C/C=Nc2ccccc2)Oc2ccccc21 20.6%, O=S1(=O)CC(O)C(NCc2ccco2)C1 (stereo not given) 11.1%, COc1ccc(NC2CS(=O)(=O)CC2NCc2ccccc2)cc1 (stereo not given) -0.42%, COc1ccc(C2c3c(oc4ccccc4c3=O)C(=O)N2c2ccccn2)cc1OC (stereo not given) -8.31%, COC1OC(COC(=O)c2ccccc2)C(OC(=O)c2ccccc2)C1OC(=O)c1ccccc1 (stereo not given) 3.23%, COC(=O)c1cc(O)c(O)c(O)c1 16.7%, O=C1c2ccccc2C(=O)N1CCc1csc(-c2ccccc2)n1 0.09%, O=C(O)CC(c1ccccc1)c1ccccc1 0.95%, O=C(O)CC(Cn1[nH]nnc1=S)c1ccccc1 (stereo not given) -2.23%, Cc1cccc(N=CC=C2OC(C)(C)C(C)(C)O2)c1 -6.65%, Cc1ccc(NC(=O)CNC(=O)c2ccc(C(C)(C)C)cc2)cc1S(=O)(=O)N1CCOCC1 0.79%, CCO[C@H]1OC(C(=O)N2CCN(Cc3ccc4c(c3)OCO4)CC2)=C[C@@H](c2cn(C(C)=O)c3ccccc23)[C@@H]1CCCO -9.76%, O=C(CN1C(=O)NC2(CCCCCC2)C1=O)NCc1cccs1 -5.46%, CC1CCC2(CC1)NC(=O)N(CC(=O)NCc1cccs1)C2=O (stereo not given) -3.91%, CC1CCC2(CC1)NC(=O)N(CC(=O)NCc1ccc3c(c1)OCO3)C2=O (stereo not given) -3.28%, O=C(CN1C(=O)NC2(CCCCC2)C1=O)NCc1ccc2c(c1)OCO2 -8.65%, O=C(c1nc2ccccn2c1CNCCCn1cccn1)N1CCCC1 23.8%, C/C(=N\NC(=O)Cn1ccc(C(F)(F)F)n1)c1ccc2c(c1)OCO2 -1.38%, CCN(CC)CCOC(=O)c1ccc(NC(=O)c2cccc(C)c2[N+](=O)[O-])cc1 2.15%, COc1ccc(CNC(=O)C(c2ccncc2)N(C(=O)Cc2cccs2)c2cccnc2)cc1 (stereo not given) 2.85%, COc1ccc(NC(=O)C[C@H]2C(=O)N(Cc3cccnc3)C[C@@H]2Cc2ccccc2)cc1 -1.58%, CCCNC(=O)Cc1ncn[nH]1 -3.15%, O=C(NCCc1ccccc1)c1ncn[nH]1 28.1%, O=C(CCN1C(=O)c2ccccc2C1=O)CN1CCOCC1 -9.57%, O=C(NC1CCCC1)C(c1ccc(Cl)cc1)N1CCc2ccccc21 (stereo not given) 2.15%, CCc1ccc(CN(Cc2cccnc2)C(=O)/C=C/c2ccc(OC)cc2)cc1 -6.21%, CC(C)(C)c1ccc(C(=O)N2CCN(c3ncccn3)CC2)cc1 -3.51%, CCN1C(=O)/C(=C/N2CCc3ccccc32)SC1=S 2.5%, c1ccc2c(c1)CCN2CCN1CCc2ccccc21 -3.68%, O=C(C#Cc1ccccc1)c1ccccc1 -8.84%, COc1ccc(Cl)cc1N(CC(=O)Nc1cccc(SC)c1)S(C)(=O)=O 4.16%, CCN1C(=O)/C(=C/N(C)c2ccccc2)OC1=S 0.98%, CC(C)(C)c1ccc(OCCC(=O)Nc2cccc(S(=O)(=O)NC3=NCCCCC3)c2)cc1 -0.89%, O=C(NCc1ccco1)c1csc(Nc2ccccc2Cl)n1 -7.13%, COc1ccc(Nc2nc(C(=O)NCc3ccco3)cs2)cc1 -1.71%, O=C(CNC(=O)c1ccccc1F)OCCOc1cccc(Cl)c1 3.91%, Cc1ccc(CCNC(=O)C2CC(c3ccccc3C(F)(F)F)=NO2)cc1 (stereo not given) -3.19%, COc1ccc(C2=C(N)c3ccccc3C2=O)cc1 29%, COc1ccc(N)c2c1C(=O)c1ccccc1C2=O -29.2%, Cc1cccc(N2C(=O)c3ccc(Br)cc3C2=O)n1 1.11%, COc1ccc(-c2c(N)cnc(C(=O)O)c2C)c(OCc2ccccc2)c1OC 2.47%, COc1ccc(-c2c(C#N)cnc(C)c2C)c(O)c1OC -2.84%, NC1=C(Br)C(=O)c2ncccc2C1=O 0.39%, COc1ccc(CC(=O)Nc2ccc(C(N)=O)cc2)cc1 15.2%, CCOc1ccc(N2C(=O)CC(N(Cc3ccco3)C(=O)CC)C2=O)cc1 (stereo not given) 0.31%, Cc1c(N/C(=N/S(=O)(=O)c2ccc(F)cc2)c2ccccc2)c(=O)n(-c2ccccc2)n1C 0.73%, Cc1sc2nc(CSC(C)C(=O)NC3(C#N)CCCCC3)[nH]c(=O)c2c1C (stereo not given) 9.91%, C[C@]12C=CC(=O)C=C1CCC1C2CC[C@@]2(C)C1CCC21OCCO1 (stereo not given in full) -4.95%, C=C(C)COc1ccc2c(CC)cc(=O)oc2c1C -15.7%, O=C(CCN1C(=O)/C(=C/c2ccco2)SC1=S)Nc1ccc(O)cc1C(=O)O 20.3%, COc1ccc(/C=C2/SC(=S)N(CCCC(=O)Nc3cccc(O)c3)C2=O)cc1 4.43%, O=C(CCCN1C(=O)/C(=C\c2ccccc2)SC1=S)Nc1ccc(O)cc1 7.93%, O=C(CCCN1C(=O)/C(=C\c2cccs2)SC1=S)Nc1ccccc1O 3.84%, CCN1C=C(Cc2ccccc2C)C2=C(C1)C(c1ccccc1C)C(C#N)=C(N)O2 (stereo not given) 3.15%, O=C(CCC(=O)Nc1ccccc1Cl)NNC(=O)Nc1cccc([N+](=O)[O-])c1 -2.42%, c1ccc(N2CCN(c3ncccn3)CC2)cc1 2.21%, c1ccc(N2CCN(c3cnccn3)CC2)nc1 -2.48%, Cc1ccc(Sc2ncccc2C(=O)O)cc1 1.95%, O=C(NCC(c1ccco1)N1CCCC1)c1cn(-c2ccccc2)nc1-c1ccc(F)cc1 (stereo not given) -3.8%, C[C@H](NS(=O)(=O)c1ccccc1)C(=O)N1CCN(C(c2ccccc2)c2ccccc2)CC1 0.88%, COc1ccc(OC)c(NS(=O)(=O)c2ccc(Br)s2)c1 2.77%, Oc1cccc2ccc(N3CCOCC3)nc12 -8.55%, CC(C)(C)C(=O)Oc1cc(N)n(S(=O)(=O)c2ccccc2)n1 -2.72% and -3.77%, COc1ccc(CN(C(=O)c2cccs2)c2ccccc2C(=O)O)cc1 -12.9%, O=C1OCCC1Sc1ncnc2sc3c(c12)CCC3 (stereo not given) 21.7%, CN(Cc1ccccc1)C(=O)COC(=O)C1CCN(S(=O)(=O)c2ccc3c(c2)OCCO3)CC1 -5.03%, Cc1ccc(C)c(/C(O)=C2\C(=O)C(=O)N(CCCN3CCOCC3)C2c2cccnc2)c1 (stereo not given) -1.34%, COC(=O)c1[nH]c(C)c(/C(O)=C2\C(=O)C(=O)N(CCN3CCOCC3)C2c2ccco2)c1C (stereo not given) 10.8%, CC(CCc1ccccc1)NC(=O)c1nnc(Cc2ccc(Cl)cc2)o1 (stereo not given) -1.14%
